# Data: paper PMC9911399, “Two distinct binding modes provide the RNA-binding protein RbFox with extraordinary sequence specificity”
# Numbering of substitutions follows the chain as printed; changes in the protein carry UniProt numbers. Over roughly 16,000 sequences, “ka relative to ugcaugu” has its median near 0.0091; the highest 2% begin near 0.032. This is one part of a sample in which the highest values are shown more often than they occur.
# T1: RBFOX1 RRM (Homo sapiens, UniProt Q9NWB1 109-208)
# T1 sequence: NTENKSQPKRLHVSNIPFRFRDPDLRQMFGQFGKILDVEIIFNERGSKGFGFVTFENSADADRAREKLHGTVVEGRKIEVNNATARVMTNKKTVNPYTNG
# B1: CUGCAGA (DNA:RNA)
# RNA: GGGAGACCGGAAUUCAGAUUGUCCCUGCAGAUUAAAUCCCGUCGUAGCCACCA
# DNA 1: CAATCTGAATTCCGGTCTCCC
# DNA 2: TGGTGGCTACGACGGGATT
# B2: AUUUAGA (DNA:RNA)
# RNA: B1 RNA with C25A, G27U, C28U
# DNA 1: CAATCTGAATTCCGGTCTCCC
# DNA 2: TGGTGGCTACGACGGGATT
# B3: GAACGUU (DNA:RNA)
# RNA: B1 RNA with C25G, U26A, G27A, A29G, G30U, A31U
# DNA 1: CAATCTGAATTCCGGTCTCCC
# DNA 2: TGGTGGCTACGACGGGATT
# B4: CGGCGCA (DNA:RNA)
# RNA: B1 RNA with U26G, A29G, G30C
# DNA 1: CAATCTGAATTCCGGTCTCCC
# DNA 2: TGGTGGCTACGACGGGATT
# B5: CCGCUCA (DNA:RNA)
# RNA: B1 RNA with U26C, A29U, G30C
# DNA 1: CAATCTGAATTCCGGTCTCCC
# DNA 2: TGGTGGCTACGACGGGATT
# B6: UUAGAAU (DNA:RNA)
# RNA: B1 RNA with C25U, G27A, C28G, G30A, A31U
# DNA 1: CAATCTGAATTCCGGTCTCCC
# DNA 2: TGGTGGCTACGACGGGATT
# B7: GUAUACC (DNA:RNA)
# RNA: B1 RNA with C25G, G27A, C28U, G30C, A31C
# DNA 1: CAATCTGAATTCCGGTCTCCC
# DNA 2: TGGTGGCTACGACGGGATT
# B8: CUGUGGC (DNA:RNA)
# RNA: B1 RNA with C28U, A29G, A31C
# DNA 1: CAATCTGAATTCCGGTCTCCC
# DNA 2: TGGTGGCTACGACGGGATT
# B9: UGGCUGU (DNA:RNA)
# RNA: B1 RNA with C25U, U26G, A29U, A31U
# DNA 1: CAATCTGAATTCCGGTCTCCC
# DNA 2: TGGTGGCTACGACGGGATT
# B10: CCCUGGC (DNA:RNA)
# RNA: B1 RNA with U26C, G27C, C28U, A29G, A31C
# DNA 1: CAATCTGAATTCCGGTCTCCC
# DNA 2: TGGTGGCTACGACGGGATT
# B11: CUGGCUC (DNA:RNA)
# RNA: B1 RNA with C28G, A29C, G30U, A31C
# DNA 1: CAATCTGAATTCCGGTCTCCC
# DNA 2: TGGTGGCTACGACGGGATT
# B12: UUGGCUC (DNA:RNA)
# RNA: B1 RNA with C25U, C28G, A29C, G30U, A31C
# DNA 1: CAATCTGAATTCCGGTCTCCC
# DNA 2: TGGTGGCTACGACGGGATT
# B13: UGGGCUC (DNA:RNA)
# RNA: B1 RNA with C25U, U26G, C28G, A29C, G30U, A31C
# DNA 1: CAATCTGAATTCCGGTCTCCC
# DNA 2: TGGTGGCTACGACGGGATT
# B14: GUGCUGU (DNA:RNA)
# RNA: B1 RNA with C25G, A29U, A31U
# DNA 1: CAATCTGAATTCCGGTCTCCC
# DNA 2: TGGTGGCTACGACGGGATT
# B15: CGGCUGU (DNA:RNA)
# RNA: B1 RNA with U26G, A29U, A31U
# DNA 1: CAATCTGAATTCCGGTCTCCC
# DNA 2: TGGTGGCTACGACGGGATT
# B16: CUGGCUG (DNA:RNA)
# RNA: B1 RNA with C28G, A29C, G30U, A31G
# DNA 1: CAATCTGAATTCCGGTCTCCC
# DNA 2: TGGTGGCTACGACGGGATT
# B17: UUGGCUG (DNA:RNA)
# RNA: B1 RNA with C25U, C28G, A29C, G30U, A31G
# DNA 1: CAATCTGAATTCCGGTCTCCC
# DNA 2: TGGTGGCTACGACGGGATT
# B18: UGGCUCU (DNA:RNA)
# RNA: B1 RNA with C25U, U26G, A29U, G30C, A31U
# DNA 1: CAATCTGAATTCCGGTCTCCC
# DNA 2: TGGTGGCTACGACGGGATT
# B19: GUGGCUG (DNA:RNA)
# RNA: B1 RNA with C25G, C28G, A29C, G30U, A31G
# DNA 1: CAATCTGAATTCCGGTCTCCC
# DNA 2: TGGTGGCTACGACGGGATT
# B20: CAUUUCG (DNA:RNA)
# RNA: B1 RNA with U26A, G27U, C28U, A29U, G30C, A31G
# DNA 1: CAATCTGAATTCCGGTCTCCC
# DNA 2: TGGTGGCTACGACGGGATT
# B21: UAUCCUA (DNA:RNA)
# RNA: B1 RNA with C25U, U26A, G27U, A29C, G30U
# DNA 1: CAATCTGAATTCCGGTCTCCC
# DNA 2: TGGTGGCTACGACGGGATT
# B22: GAGGAUC (DNA:RNA)
# RNA: B1 RNA with C25G, U26A, C28G, G30U, A31C
# DNA 1: CAATCTGAATTCCGGTCTCCC
# DNA 2: TGGTGGCTACGACGGGATT
# B23: GUAUACA (DNA:RNA)
# RNA: B1 RNA with C25G, G27A, C28U, G30C
# DNA 1: CAATCTGAATTCCGGTCTCCC
# DNA 2: TGGTGGCTACGACGGGATT
# B24: GUUGCGA (DNA:RNA)
# RNA: B1 RNA with C25G, G27U, C28G, A29C
# DNA 1: CAATCTGAATTCCGGTCTCCC
# DNA 2: TGGTGGCTACGACGGGATT
# B25: AUCUGUA (DNA:RNA)
# RNA: B1 RNA with C25A, G27C, C28U, A29G, G30U
# DNA 1: CAATCTGAATTCCGGTCTCCC
# DNA 2: TGGTGGCTACGACGGGATT
# B26: ACGGGUC (DNA:RNA)
# RNA: B1 RNA with C25A, U26C, C28G, A29G, G30U, A31C
# DNA 1: CAATCTGAATTCCGGTCTCCC
# DNA 2: TGGTGGCTACGACGGGATT
# B27: UGUGAUC (DNA:RNA)
# RNA: B1 RNA with C25U, U26G, G27U, C28G, G30U, A31C
# DNA 1: CAATCTGAATTCCGGTCTCCC
# DNA 2: TGGTGGCTACGACGGGATT
# B28: CCAGUCU (DNA:RNA)
# RNA: B1 RNA with U26C, G27A, C28G, A29U, G30C, A31U
# DNA 1: CAATCTGAATTCCGGTCTCCC
# DNA 2: TGGTGGCTACGACGGGATT
# B29: UCAGGUC (DNA:RNA)
# RNA: GGGAGACCGGAAUUCAGAUUGUCCUCAGGUCUUAAAUCCCGUCGUAGCCACCA
# DNA 1: CAATCTGAATTCCGGTCTCCC
# DNA 2: TGGTGGCTACGACGGGATT
# B30: GGAAAAU (DNA:RNA)
# RNA: B1 RNA with C25G, U26G, G27A, C28A, G30A, A31U
# DNA 1: CAATCTGAATTCCGGTCTCCC
# DNA 2: TGGTGGCTACGACGGGATT
# B31: CUAUCGG (DNA:RNA)
# RNA: B1 RNA with G27A, C28U, A29C, A31G
# DNA 1: CAATCTGAATTCCGGTCTCCC
# DNA 2: TGGTGGCTACGACGGGATT
# Biological target: T1, RBFOX1 RRM
# Experiment: EMSA; HiTS-Eq, 1 nM pool, 10 min; buffer printed only for the single-RNA assays: 10 mM Tris pH 7.5, 150 mM NaCl, 3.4 mM EDTA, 0.001% NP-40, 30 C
# Details: tags: His6 N-terminal (pET28a); label: 5' 32P
# Outline: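 Purified wild-type or mutant RbFox RRM at increasing concentrations was equilibrated with 1 nM of 5′-radiolabelled RNA carrying 7 randomized nucleotides for 10 min in 50 µL. Unbound RNA was separated by 8% native PAGE and sequenced. Relative association constants came from read-count changes of each RNA species compared with the control reaction, normalised to the cognate motif.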
row,Binder,binding signal
1,B1,0.0168 KA relative to UGCAUGU
2,B2,0.0108 KA relative to UGCAUGU
3,B3,0.0166 KA relative to UGCAUGU
4,B4,0.0121 KA relative to UGCAUGU
5,B5,0.00712 KA relative to UGCAUGU
6,B6,0.00773 KA relative to UGCAUGU
7,B7,0.0043 KA relative to UGCAUGU
8,B8,0.0106 KA relative to UGCAUGU
9,B9,0.0395 KA relative to UGCAUGU
10,B10,0.011 KA relative to UGCAUGU
11,B11,0.0211 KA relative to UGCAUGU
12,B12,0.0219 KA relative to UGCAUGU
13,B13,0.0362 KA relative to UGCAUGU
14,B14,0.021 KA relative to UGCAUGU
15,B15,0.0179 KA relative to UGCAUGU
16,B16,0.0348 KA relative to UGCAUGU

row,Binder,binding signal
1,B17,0.0406 KA relative to UGCAUGU
2,B18,0.0197 KA relative to UGCAUGU
3,B19,0.0289 KA relative to UGCAUGU
4,B20,0.00769 KA relative to UGCAUGU
5,B21,0.00279 KA relative to UGCAUGU
6,B22,0.0149 KA relative to UGCAUGU
7,B23,0.00201 KA relative to UGCAUGU
8,B24,0.0206 KA relative to UGCAUGU
9,B25,0.00557 KA relative to UGCAUGU
10,B26,0.0159 KA relative to UGCAUGU
11,B27,0.0227 KA relative to UGCAUGU
12,B28,0.00457 KA relative to UGCAUGU
13,B29,0.0155 KA relative to UGCAUGU
14,B30,0.00757 KA relative to UGCAUGU
15,B31,0.00622 KA relative to UGCAUGU
